A selection: hits, their analogues and other compounds. The true share with any hit is near 10%.
Luciferase inh – Firefly luciferase inhibition profiling of diverse chemical library using quantitative high-throughput screening | 76,000 tested, 2.5% active | purified P. pyralis luciferase, luminescence, biochemical | Potency, µM (top dose mostly 115 µM), usual class: inhibitors | Luciferin 4-monooxygenase (Photinus pyralis), P08659; further: nearly all actives have a fitted effect of over 65% in size
Target sequence (P08659 whole entry, looked up): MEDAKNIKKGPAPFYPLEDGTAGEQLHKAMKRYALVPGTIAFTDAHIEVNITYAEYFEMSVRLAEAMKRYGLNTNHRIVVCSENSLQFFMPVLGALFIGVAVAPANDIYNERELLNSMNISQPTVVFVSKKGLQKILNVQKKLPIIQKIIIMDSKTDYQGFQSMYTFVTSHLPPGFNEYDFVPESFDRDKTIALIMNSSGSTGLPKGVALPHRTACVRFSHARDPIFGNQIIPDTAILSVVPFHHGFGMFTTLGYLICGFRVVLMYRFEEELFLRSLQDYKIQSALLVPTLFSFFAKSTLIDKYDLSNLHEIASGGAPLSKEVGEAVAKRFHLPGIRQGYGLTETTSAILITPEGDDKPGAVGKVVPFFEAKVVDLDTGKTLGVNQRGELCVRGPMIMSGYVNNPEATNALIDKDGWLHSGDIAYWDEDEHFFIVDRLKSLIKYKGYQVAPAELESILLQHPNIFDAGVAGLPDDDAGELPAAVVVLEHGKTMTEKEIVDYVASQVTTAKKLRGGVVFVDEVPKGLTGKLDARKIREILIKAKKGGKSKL
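FLuc 10nM, D-luciferin 10uM, ATP 10uM, Mg acetate 10mM, Tris acetate pH 7.5, Tween/BSA; cpd qHTS; enzyme added last; CCD luminescence.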
HEK293 tox – Cytotoxic Profiling in HEK 293 Cell Line of Diverse Libraries Using Quantitative High-Throughput Screening; HEK 293 viability, ATP luminescence (CellTiter-Glo), 48-72 h; Potency, µM (top dose mostly 115 µM), for the others: top-dose activity change, negative = cytotoxicity, usual class: inhibitors; 94,000 tested, 6.6% active; AID 1345083, 2018; further: nearly all actives have a fitted effect of over 60% in size
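Cells seeded first (HEK 293, 250 cells/well), then compound added by pintool. Incubation ran 48 or 72 hr at 37 degree Celsius. CellTiter-Glo was added and luminescence imaged after 10 min at room temperature.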
GPT2 inh – Primary qHTS assay for inhibitors of Glutamate pyruvate transaminase 2 (GPT2); Recombinant GPT2, coupled pyruvate oxidase/HRP Amplex Red fluorescence; Potency, µM (titrated, usually from 57.7 µM), for the others: top-dose activity change, negative = inhibition, actives largely listed as inhibitors; 100,000 tested, 0.25% active; Alanine aminotransferase 2 (Homo sapiens), Q8TD30; further: nearly all actives have a fitted effect of over 60% in size
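GPT2 10ng/uL, a-KG 250uM, L-Ala 2mM, HEPES pH7.5 + 0.0001% Tween; 30 min RT. Then Amplex mix (PO/HRP/ThPP), 30 min RT dark, fluorescence. AOA 50uM used as positive control.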
3T3 cytotox – Cytotoxic Profiling in NIH 3T3 Cell Line of Diverse Libraries Using Quantitative High-Throughput Screening; NIH 3T3 viability, CellTiter-Glo ATP luminescence, 48-72 h; Potency, µM (titrated, usually from 96.7 µM), for the others: at the top dose activity change, negative = cytotoxicity, most hits filed as inhibitors; 94,000 tested, 4.3% active; AID 1345082, 2018; further: nearly all actives have a fitted effect of over 55% in size
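ATP-dependent luminescence (CellTiter-Glo) served as the viability signal for NIH 3T3 cells treated with compound for 48 or 72 hr at 37 °C.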
hNpr1 antagonist – Natriuretic polypeptide receptor (hNpr1) antagonism - Primary qHTS; Atrial natriuretic peptide receptor 1 (Homo sapiens), P16066; HEK293 hNpr1 GloSensor cGMP, ANP-stimulated luminescence; Potency, µM (doses to about 46.3 µM), without a hit: top-dose activity change, negative = inhibition, usual class: inhibitors; 76,000 tested, 1.6% active; calls by dose curve; further: nearly all actives have a fitted effect of over 60% in size
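Compound pre-incubated 30 min at room temperature on GloSensor-loaded HEK293 cells stably carrying hNpr1 and the pGS-40F cGMP biosensor. Stimulation uses hNppA at 0.1 nM final; luminescence is taken at baseline and 20 min post-agonist.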
Starred values were filed as active, the others as inactive; i = inactive; ? = inconclusive; · = not tested or not shown; ! = not active in a repeat; [ ] = another dose, or the depositor's remark. Unless noted, the call rests on the fitted dose curve; in most records, active means well fitted curve in the direction sought with a large enough effect; inconclusive means small, poorly fitted or top-dose-only effect, or another doubt; inactive means no such curve, though single readings can be large; an effect the other way counts as inactive or inconclusive. On the % scale 0 is the no-effect control and ±100 the full control effect; potency means the concentration at half of the fitted maximal effect.

SMILES | Luciferase inh | HEK293 tox | GPT2 inh | 3T3 cytotox | hNpr1 antagonist
O=C1c2c(nc(COc3cccc(Cl)c3)n2Cc2ccccc2)NCCN1CC1CC1 | i | 100µM* | -8%[88.5 µM] | ? | -15%[70.6 µM]
COC[C@H]1C[C@@H](NC(=O)c2nc3ccccc3s2)[C@H](O)[C@@H]1O | i | -5%[172 µM] | i | -7%[138 µM] | -9%[70.6 µM]
CCOc1ccc(-c2cc3c(=O)n(CC(O)c4ccc(C(C)C)cc4)ccn3n2)cc1 (centres undefined) | i | 6% | i | -15% | 3%
COc1ccccc1CN1C[C@@H](CO)[C@H](c2ccncc2)C1 | i | -7% | 5% | -21% | 2%
Cc1ccccc1-c1nccn2c(C3CN(C(=O)c4cc5ccccc5[nH]4)C3)ncc12 | ? | 89µM* | -13%[88.5 µM] | 79µM* | -28%[70.6 µM]
O=C1NCCN1C1CCN(Cc2ccc(F)cc2)CC1 | · | 1%[172 µM] | i | i | ·
COc1ccc(C(=O)N2CCC3(CC2)N(C)C(=O)CS3(=O)=O)c(OC)c1 | i | -4% | i | 3% | -1%
C[S+](=O)([O-])c1ccc(-c2cc(C(=O)N3CCN(c4ncccn4)CC3)nn3cccc23)cc1 | · | 50µM* | i | -24% | ·
O=C(NCC1CC1)c1cn2cc(-c3ccccc3)sc2n1 | · | 100µM* | -15%[88.5 µM] | ? | ·
Cc1nn(-c2ccccc2)c2c1C(C1CC1)N(C1CN(C(=O)NC3CCCC3)C1)C2=O (centres undefined) | · | -2% | · | -6% | ·
CN1c2cc(C(=O)Nc3cc(F)cc(F)c3)ccc2C(=O)N2CCCCCC21 (centres undefined) | ? | ? | i | ? | ?
COc1ccc(-c2ccc(C(=O)NCc3ccccc3)cc2)nn1 | · | -27%[172 µM] | · | -22%[138 µM] | ·
Cc1nn(-c2ccccc2)c2c1C(C)N(CC1CN(Cc3ccc(F)cc3)C1)C2=O (centres undefined) | · | ? | · | 35µM* | ·
Cc1cccc2c1nc1n2[C@@H](CNS(=O)(=O)c2ccc(F)cc2)COC1 | i | ? | -4%[88.5 µM] | ? | ?
Cc1nn2c(c1-c1ccccc1OCc1ccccc1)N(Cc1ccccc1)CCC2 | i | ? | 0%[88.5 µM] | ? | -21%[70.6 µM]
Cc1nn(-c2ccccc2)c2c1C(C(C)C)N(C1CN(C(=O)N(C)C)C1)C2=O (centres undefined) | · | ? | · | -26% | ·
O=C(Cc1c[nH]c2ncc(-c3cccc(Cl)c3)cc12)NCc1cccnc1 | ? | 79µM* | 0%[88.5 µM] | ? | 35µM*
CSc1ccc(-c2cccc(CN3CCC(NC(=O)NC4CCCC4)CC3)c2)cc1 | · | -9% | · | -17% | ·
Cc1csc(NC(=O)c2nc(C(O)c3ccccc3)oc2C)n1 (centres undefined) | i | ? | 0%[88.5 µM] | 79µM* | ?
O=C(NC1CCCC1)C1CCCN(Cc2cccc(-c3ccc(F)cc3F)c2)C1 (centres undefined) | · | 40µM* | i | 40µM* | ·
COc1ccccc1-c1ccc(CN2CCC(N[S+](=O)([O-])c3cccs3)C2)cc1 (centres undefined) | · | ? | 3% | ? | ·
CC1(C)CC2CC(C)(CN2C(=O)CC(c2ccccc2Cl)c2c[nH]c3ccccc23)C1 (centres undefined) | i | 25µM* | 4% | ? | -17%
COc1ccc(NC(=O)N2C[C@@H](F)C[C@H]2C(=O)N2CCCCC2)cc1F | i | -2% | i | 1% | 3%
COC(=O)N1CCC2(C1)C(=O)N(CCc1ccccc1)c1ccccc12 (centres undefined) | i | 63µM*! | -19%[88.5 µM] | ? | 0%
CCCNC(=O)CCC1CCN(C(=O)c2ccccc2F)CC1 | 40µM* | -16% | 2% | 4% | -7%
SMILES | Luciferase inh | HEK293 tox | GPT2 inh | 3T3 cytotox | hNpr1 antagonist
CC(C)CCN1CCCC2(C1)C(=NC1CCCC1)NC(=O)N2c1cc(F)cc(F)c1 (centres undefined) | · | ? | i | 32µM* | ·
O=C(C1CCCC1)N1CCOc2ccc(CN3CCc4ccccc4C3)cc2C1 | i | ? | i | ? | -16%
COc1ccccc1-c1ccc(CN2CCCCC2C(=O)NCC2CC2)cc1 (centres undefined) | · | 45µM*! | · | ? | ·
CCOC(=O)C1CCCN(C(=O)c2ccc3nc(-c4cccc(C)n4)oc3c2)C1 (centres undefined) | · | -15% | 2% | -27% | ·
CC1=C[C@@H](CNS(=O)(=O)c2ccc(C)cc2)[C@H](C(C)C)C[C@H]1CC(=O)N(C)Cc1cccnc1 | i | 45µM* | -5% | 11µM* | -19%
CCCC(C)NC(=O)c1cccc(-c2ccc(OC)nn2)c1 (centres undefined) | · | ? | · | -41%[138 µM] | ·
CN(C)c1ccc(-c2nnnn2[C@H]2CO[C@H]3[C@@H]2OC[C@H]3OC(=O)Nc2cccc(C#N)c2)cc1 | i | ? | 1% | ? | -28%
O=C1COCC2(CN1Cc1ccccc1)CN(C(=O)c1ccc(F)c(Cl)c1)C2 | i | -5%[172 µM] | -3%[88.5 µM] | 89µM* | 2%[70.6 µM]
CN(c1ccccc1)c1ccc2c(n1)CN(Cc1ccccc1)C(=O)CO2 | 50µM* | 89µM* | -11%[88.5 µM] | 79µM* | ?
O=C(NCCc1cccc(F)c1)C1CN(C2CCCC2)C(=O)N1 (centres undefined) | · | -13%[172 µM] | i | -8%[138 µM] | ·
O=C1Cc2c(-c3ccccc3Oc3ccccc3)n[nH]c2CN1Cc1ccccn1 | i | ? | -11%[88.5 µM] | ? | -5%[70.6 µM]
CCOC(=O)[C@@H]1[C@H]2c3ccccc3N(CCOC)C(=O)[C@H]2N(C(=O)c2ccccc2)[C@@H]1c1ccccc1 | · | 35µM* | · | ? | ·
O=C1CCN(S(=O)(=O)c2ccccc2)CCCN(C(=O)C2CCCC2)CCN1 | i | 3% | i | -8% | 3%
CN(C)Cc1ccc(-c2cc(-c3ccncc3)c3cncn3c2)cc1 | ? | 89µM* | -1%[88.5 µM] | ? | -2%[70.6 µM]
CCNC(=O)N1CCCC(Cc2noc(-c3ccccc3)n2)C1 (centres undefined) | ? | 32µM* | ? | -22% | 2%
Cc1ccc(-c2cccc(CN3CCCC3C(=O)NCC3CC3)c2)cc1Cl (centres undefined) | · | 32µM* | · | ? | ·
CC(C)c1noc(CC2CCN(C(=O)Cc3ccc(F)cc3)CC2)n1 | i | -19% | i | -42% | -23%
O=[N+]([O-])c1cccc(-c2noc([C@@H]3C[C@@H](O)CN3CC3CCCCC3)n2)c1 | i | 63µM* | -21%[88.5 µM] | ? | -12%[70.6 µM]
